# TSG101-PTAP inh = TSG101-PTAP interaction inhibition, HIV-1 budding | Fluorescence polarization, FITC-PTAP peptide/Tsg101, 20 min | Potency, µM (highest dose often 115 µM), actives largely listed as inhibitors | 44,000 tested, under 10 active; also: potency is read from the fitted curve at half-maximal effect; 0% is about no effect
#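 The Tsg101 binding domain, at 10 uM final, is mixed with compound and a FITC peptide bearing the PTAP motif (50 nM final). After 20 min at r.t., polarization is measured; actives defined by CRC class, efficacy cut-off 60% inhibition.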
# FH mod = Identification of activators of human fumarate hydratase by quantitative high-throughput screening; Potency, µM (series often up to 79.9 µM), inactives show at the highest dose activity change, negative = inhibition, most hits filed as inhibitors; Fumarate hydratase, mitochondrial (Homo sapiens), P07954; FH coupled MDH/diaphorase resazurin fluorescence, 15 min; 54,000 compounds, 0.22% hits; also: potency is read from the fitted curve at half-maximal effect; % is scaled to controls: 0 for no effect and ±100 for the full control effect; the screen sought activators but most active calls are inhibition curves; nearly all actives have a fitted effect of over 45% in size
# Target sequence (P07954 whole entry, looked up): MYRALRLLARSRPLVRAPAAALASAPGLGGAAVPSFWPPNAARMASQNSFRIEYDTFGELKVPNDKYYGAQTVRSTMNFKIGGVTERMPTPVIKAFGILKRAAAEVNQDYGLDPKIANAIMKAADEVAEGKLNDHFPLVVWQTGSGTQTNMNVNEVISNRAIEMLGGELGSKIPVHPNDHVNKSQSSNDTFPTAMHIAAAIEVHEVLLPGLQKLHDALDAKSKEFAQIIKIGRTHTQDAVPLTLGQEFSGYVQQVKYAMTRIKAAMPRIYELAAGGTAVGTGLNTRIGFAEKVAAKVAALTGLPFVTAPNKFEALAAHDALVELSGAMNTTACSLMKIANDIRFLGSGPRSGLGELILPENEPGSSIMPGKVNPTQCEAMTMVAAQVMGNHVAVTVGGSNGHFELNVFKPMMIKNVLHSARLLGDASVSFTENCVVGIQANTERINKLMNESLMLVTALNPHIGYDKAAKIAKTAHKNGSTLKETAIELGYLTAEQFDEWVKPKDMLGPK
# B2AR arrestin ag = agonists recruiting beta-arrestin to human beta2-adrenergic receptor; P07550; HTLA Tango cells, beta-arrestin recruitment, luciferase luminescence, 18 h; Potency, µM (doses to about 46.1 µM), usual class: activators; 44,000 tested, under 10 active; AID 1347077;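 also: potency is read from the fitted curve at half-maximal effect; 0% = DMSO and full agonism = EC100 isoproterenol or metaproterenol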
#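 Tango cell line, 1% FBS DMEM; cpd titration up to 46 microM; 18 hr, 37 degrees C, 5% CO2. Luciferin/ATP substrate mix added, 15 min RT, luminescence. %Activity, CRC fitting, curve-class categorization.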
# GALK inhibitor = inhibitors of human galactokinase (GALK). recombinant GALK, Kinase-Glo ATP luminescence, 1 h. P51570. Potency, µM (doses to about 57.5 µM), inactives show at the highest dose activity, negative = inhibition, usual class: inhibitors. AID 1347072. 44,000 tested, under 10 active;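 also: plate controls were full GALK reaction for no effect and reaction lacking GALK for full effect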
#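 5 nM GALK; 35 uM ATP; 100 uM D-galactose; 20 mM HEPES pH 8.0, 5 mM MgCl2, 60 mM NaCl, 1 mM DTT, 0.01% BSA; 1 h RT; Kinase-Glo Plus luminescence.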
# NTMT1 inhibitor = inhibitors of human N-terminal methyltransferase NTMT1 | Q9BV86 | NTMT1 MTase-Glo SAH luminescence, purified enzyme | Potency, µM (doses to about 114 µM), inactives show at the highest dose activity change, negative = inhibition, actives largely listed as inhibitors | 59,000 compounds, 2.5% hits | AID 1645870;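 also: potency is read from the fitted curve at half-maximal effect; plate controls were DMSO vehicle for no effect and no enzyme for full effect; nearly all actives have a fitted effect of over 65% in size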
# Target sequence (Q9BV86 whole entry, looked up): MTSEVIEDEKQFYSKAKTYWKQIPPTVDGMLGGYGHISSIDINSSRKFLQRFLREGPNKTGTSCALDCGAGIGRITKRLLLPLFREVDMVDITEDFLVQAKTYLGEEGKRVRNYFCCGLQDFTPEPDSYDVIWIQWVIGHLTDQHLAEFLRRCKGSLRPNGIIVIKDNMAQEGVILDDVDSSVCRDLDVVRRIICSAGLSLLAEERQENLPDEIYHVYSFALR
# GPR32 ag = GPR32 (DRV1) agonism, beta-arrestin recruitment | O75388 | CHO-K1 GPR32 beta-arrestin PathHunter luminescence, 90 min; zero percent set by DMSO-only wells | activation, % at 76.9 µM | 48,000 compounds, 2.5% hits | AID 1346428;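 active = activation of at least 60% and not above a set upper limit, about 1 call in 100 departs from these limits; inconclusive = activation of 40% to 60%, or above that upper limit; inactive = activation under 40%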; also: 0% is about no effect
#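 Using DMSO wells as EC0, agonist-induced signal was taken as chemiluminescence from beta-Gal reconstituted upon beta-arrestin recruitment to GPR32 in CHO-K1 cells after 90 min compound treatment.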
# Numbers without * were called inactive; i = inactive; u = inconclusive; x = no result shown; ! = not confirmed by another sample; [ ] = dose if it differs, or a comment. Compounds with a hit are over-represented: about 3.7% of the library has one in this group of screens. Unless noted, calls follow the shape of the dose curve; as a rule, active = well fitted curve in the direction sought with a large enough effect; inconclusive = small, poorly fitted or top-dose-only effect, or another doubt; inactive = no such curve, though single readings can be large; an effect the other way counts as inactive or inconclusive.
SMILES,TSG101-PTAP inh,FH mod,B2AR arrestin ag,GALK inhibitor,NTMT1 inhibitor,GPR32 ag
COc1ccc(C2C=C(c3ccccc3)Nc3nc(NS(=O)(=O)c4ccc(C)cc4)nn32)cc1 (centres undefined),i,-20.3%,i,-11.3%,u,u
CCOc1ccc(/C=C(\C#N)C(=O)Nc2sc3c(c2C(=O)OC)C(C(=O)OC)CC3)cc1OC (centres undefined),i,3.6%,i,-2.2%,10µM*,-5.3
C[C@H](Cc1ccc(O)c(O)c1)[C@@H](C)Cc1ccc(O)c(O)c1,x,u,x,x,7.94µM*,30.1
CCOC(=O)c1c(NC(=O)/C(C#N)=C/c2ccc(OC)cc2)sc2c1CCC2,i,9.8%,i,0.8%,10.7%,-10.1
COC(=O)c1ccc2c(c1)N(CC(=O)Nc1ccc(OC)c(Cl)c1)C(=O)c1ccccc1S2,i,-6.6%,i,-0.4%,3.6%,-4.7
COc1ccc(Cn2c(CO)cnc2SCc2ccccc2C)cc1,i,-0.8%,i,-1.8%,-3.1%,-12.5
CCOC(=O)c1cnc2c(ccc3ccccc32)c1Nc1ccccc1OCC,i,1.1%,i,0.5%,-1.4%,-8.5
Nc1ccn([C@H]2O[C@@H](CO)[C@H](O)[C@H]2O)c(=O)n1,x,20.5%,x,x,16.3%,x
CCOc1ccc(-n2c(SCC(=O)N3CCCC3)nc3c([nH]c4ccccc43)c2=O)cc1,i,3.9%,i,-0.6%,25.5%,77.3*
CC(=O)c1cccc(NS(=O)(=O)c2ccc3c(c2)NC(=O)CC(=O)N3)c1,i,1.9%,i,-2.5%,4.4%,0.4
Cc1ccc(C(=O)c2cn(Cc3c(F)cccc3Cl)c3nc(C)ccc3c2=O)cc1,i,-9.3%,i,-0.2%,0.9%,82.2*
COC(=O)[C@H](O)[C@H]1C(C)(C)[C@H](OC(=O)C(C)C)[C@@]2(O)C(=O)[C@]1(C)C1CC[C@]3(C)C(CC(=O)O[C@H]3c3ccoc3)[C@]13O[C@@H]32 (some centres undefined),x,-1.4%[20.6 µM],x,x,-10.4%[12.6 µM],x
CC(=O)c1cccc(NC(=O)CCCN2C(=O)COc3ccc(C)cc32)c1,i,3.7%,i,3.3%,79.4µM*,-15.8
CC(=O)c1ccc2c(c1)c1cc(C(C)=O)ccc1n2CCNC(C)C,x,x,x,x,-7.3%,x
Cc1ccc(OCCn2c(CCNC(=O)c3ccc(C(C)(C)C)cc3)nc3ccccc32)cc1,x,x,x,x,6.1%[57.5 µM],x
CC(=O)NCC(=O)N1[C@@H]2CC[C@H]1c1ccc(Nc3ncc(C(F)(F)F)c(NC4CCC4)n3)cc12,x,x,x,x,-4.2%,x
Cc1ccc(NC(=O)COc2ccc(-c3nn(C)c(=O)c4ccccc34)cc2)cc1,i,-20.1%,i,0.0%,-14.1%,25.8
COc1cccc(NC(=O)CC2C(=O)OCCN2Cc2ccccc2)c1 (centres undefined),i,-33.0%,i,8.3%,u,4.8
COc1cc(OC)cc(-c2nc3nc(C)c(CCC(=O)Nc4cc(F)ccc4F)c(C)n3n2)c1,i,-6.8%,i,8.9%,-28.9%,-1.2
Cc1cc(OI)c(C(C)C)cc1-c1cc(C(C)C)c(OI)cc1C,x,-13.6%[53.3 µM],x,x,17.8µM*,18.4
CCN(Cc1cc(Nc2nc(C)cn3c(-c4cn[nH]c4)cnc23)sn1)C(C)(C)CO,x,-12.6%,x,x,u,x
O=C(COc1cccc(Cl)c1)N1CCC(c2nc3ccccc3s2)CC1,i,u,i,0.0%,-0.6%,71.6*
CCOC(=O)c1[nH]c(C)c(C(=O)NCc2cccc(OC)c2)c1C,i,0.8%,i,-0.1%,-5.3%,61.0*
CC(C)CC(=O)OCc1cc(=O)n2nc(C3CCCCC3)sc2n1,i,3.9%,i,-0.7%,4.5%,70.8*
O=C(NO)C1(CS(=O)(=O)c2ccc(Oc3ccc(Cl)cc3)cc2)CCOCC1,x,x,x,x,-15.7%,x
SMILES,TSG101-PTAP inh,FH mod,B2AR arrestin ag,GALK inhibitor,NTMT1 inhibitor,GPR32 ag
Cc1ccc(N(CC2=NCCN2)c2cccc(O)c2)cc1,x,-2.5%[53.3 µM],x,x,89.1µM*!,-9.9
CCCN1CCCc2cc(CN(CCCN3CCOCC3)C(=O)Nc3ccc(OCC)cc3)ccc21,i,-11.6%,i,1.0%,-6.2%,17.0
Cc1cccc(C#Cc2cc(F)cc(C#N)c2)n1,x,u,x,x,1.5%[57.5 µM],x
CN(C)c1ccc(CNc2nc(-c3ccccc3C(F)(F)F)nc3ccccc23)cc1,x,x,x,x,20.9%,x
CCOC(=O)c1cnc2c(ccc3ccccc32)c1Nc1ccccc1OC,i,-18.4%,i,-19.8%,9.5%,85.0*
CC1CCC2C(C)(C)C(O)CCC2(C)C12Cc1c(O)cc3c(c1O2)C(N)=NC3 (centres undefined),x,1.1%[53.3 µM],x,x,-6.4%[29.8 µM],x
NC(=O)C[C@H](N)C(=O)Nc1ccc(Cl)cc1C(=O)c1ccc[nH]1,x,x,x,x,5.7%,x
O=C(O)c1ccc(O)c2ncc(N3CC(N4CCOCC4)C3)cc12,x,x,x,x,5.3%[57.5 µM],x
Cc1cccc(C)c1NC(=O)CN(C)S(=O)(=O)c1ccc2[nH]c3c(c2c1)CCCC3,i,-18.3%,i,1.0%,u,62.3*
COc1ccc(Nc2oc(-c3ccc(COc4ccccc4C)o3)nc2C#N)cc1,i,u,i,5.3%,-1.7%,-19.7
COc1ccc(Cn2c(CO)cnc2SCc2ccc(F)cc2)cc1,i,2.9%,i,-0.8%,89.1µM*,u
CCOc1cccc2c1OC(c1ccc(F)cc1)C([N+](=O)[O-])=C2 (centres undefined),x,-3.3%,x,x,-20.0%,x
CC(C)c1onc(-c2c(Cl)cccc2Cl)c1COc1ccc(C=Cc2cccc(C(=O)O)c2)c(Cl)c1,x,u,x,x,17.1µM*,x
Cc1cc(C)c2c(=O)cc(CSc3nnc(-c4ccccc4)n3C)[nH]c2c1,i,-9.9%,i,1.3%,1.8%,60.7*
Cc1cccc(C(=O)Nc2nnc(S(=O)(=O)N3CCCc4ccccc43)s2)c1,i,-8.7%,i,0.0%,17.3%,48.3
CCN1CCc2nc3sc(C(=O)Nc4cccc(Cl)c4C)c(N)c3cc2C1,i,-7.6%,i,6.9%,u,120.8*
CN(CC=CC#CC(C)(C)C)Cc1cccc2ccccc12,x,7.7%[53.3 µM],x,x,-22.6%[57.5 µM],x
O=C1Cc2cc(S(=O)(=O)N3CCN(c4ccc(F)cc4)CC3)ccc2N1,x,x,x,x,-5.2%[228 µM],x
CCNC(=O)Nc1ccc(Oc2ncnc(N)c2/C=N/OC)cc1Cl,x,10.6%,x,x,8.2%,x
Cc1ccc(OCCn2c(CCNC(=O)c3cccc(NC(=O)OC(C)(C)C)c3)nc3ccccc32)cc1,x,x,x,x,7.9%[57.5 µM],x
